According to PubChem BioAssay:
Calls of active or inactive are those of the source. Unless noted, no rule for the calls is given here.

How the values were obtained:
[1] = system: Wnt5a (protein binding on small-molecule microarray); assay: small molecules binding Wnt5a protein – biophysical, small-molecule microarray, 635/667 nm fluorescence, primary screen (AID 1142); conditions: 635 nm fluorescence, higher = more signal;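 also: fluorescence read at 667 nm with signal to noise per printed feature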
[2] = ATP-based viability of Huh7 replicon cells – cell-based, CellTiter-Glo luminescence, basal, 48 h, cytotoxicity control for HCV replication inhibitor project, primary screen (AID 1143); conditions: higher = more signal, called active from +8 up or from −8 down;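 also: Huh7 hepatoma cells carrying a hepatitis C replication reporter with no stimulus; test concentration not given here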
[3] = Pseudomonas biofilm growth suppression – PAO1 strain, BacTiter-Glo luminescence, LB-PBS, primary screen (AID 1144); conditions: P. aeruginosa PAO1 biofilm, 12 h, higher = more signal
[4] = basal CRE-LacZ reporter activity in PC12 – cell-based, unstimulated, primary screen (AID 1145); conditions: no forskolin, luminescence, 4.5 h, higher = more signal, called active from +8 up or from −8 down
[5] = forskolin-driven CRE-LacZ activity in PC12 – cell-based, CRE-LacZ reporter, forskolin-stimulated, primary screen (AID 1146); conditions: luminescence, 4.5 h, higher = more signal, called active from +8 up or from −8 down;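 also: PC12 cells with 6xCRE LacZ reporter stimulated by forskolin 10 µM; beta-galactosidase reporter signal reflecting CREB driven transcription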
[6] = biological target: Streptavidin (Streptomyces avidinii) (UniProt P22629); assay: compounds binding control protein streptavidin – biophysical, small-molecule microarray, 635/667 nm fluorescence, artefact control for SMM compound annotation, primary screen (AID 1147); conditions: higher = more signal;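 also: signal reflects streptavidin binding to arrayed compounds as a control protein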
Chain of Streptavidin (Streptomyces avidinii) (P22629 whole entry, looked up): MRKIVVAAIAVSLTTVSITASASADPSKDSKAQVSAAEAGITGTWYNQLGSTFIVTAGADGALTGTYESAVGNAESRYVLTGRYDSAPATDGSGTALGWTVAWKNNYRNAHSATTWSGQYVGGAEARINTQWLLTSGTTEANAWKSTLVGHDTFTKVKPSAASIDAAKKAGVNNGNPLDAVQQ

[7] = probe aInhba binding on compound microarray – biochemical, small-molecule microarray, 635/667 nm fluorescence, primary screen (AID 1148); conditions: higher = more signal;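 also: score merges 667nm spot fluorescence with signal-to-noise for antibody binding to printed compounds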
Torsin-1A (Homo sapiens) [8] = biological target: Torsin-1A (Homo sapiens) (UniProt O14656); assay: TOR1A wild-type binding on microarray – cell lysate, small-molecule microarray, lysate, 635/667 nm, primary screen (AID 1149); conditions: COS7 hTOR1A-WT lysate, 635 nm fluorescence, higher = more signal
Chain of Torsin-1A (Homo sapiens) (O14656 whole entry, looked up): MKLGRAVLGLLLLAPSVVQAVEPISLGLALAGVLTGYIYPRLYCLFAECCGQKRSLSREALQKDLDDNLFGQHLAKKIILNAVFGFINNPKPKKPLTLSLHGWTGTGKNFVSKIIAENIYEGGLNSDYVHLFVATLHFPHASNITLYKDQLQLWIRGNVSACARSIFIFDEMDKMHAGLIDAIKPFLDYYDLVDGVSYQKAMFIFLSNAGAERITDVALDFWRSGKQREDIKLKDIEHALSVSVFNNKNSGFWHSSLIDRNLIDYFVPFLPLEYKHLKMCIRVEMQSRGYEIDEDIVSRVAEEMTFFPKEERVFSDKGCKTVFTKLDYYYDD

Torsin-1A (Homo sapiens) [9] = biological target: Torsin-1A (Homo sapiens) (UniProt O14656); assay: torsin A mutant lysate binding on microarrays – cell lysate, small-molecule microarray, COS7 lysate, 635/667 nm fluorescence, primary screen (AID 1150); conditions: COS7 hTOR1A mutant lysate, 635 nm fluorescence, higher = more signal;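 also: score pools 667 nm emission and signal to noise measuring lysate protein binding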
[10] = system: Sonic hedgehog protein (Shh); assay: Sonic hedgehog microarray binding compounds – biochemical, small-molecule microarray, 635/667 nm fluorescence, primary screen (AID 1151); conditions: 635 nm fluorescence, higher = more signal;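 also: Shh protein binding to compounds spotted on small-molecule microarray slides; score combines spot fluorescence intensity with signal-to-noise across triplicate slides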
[11] = optical density shifts of acrAB sulA E. coli – strain DRC41, OD650, 48 h, E. coli filamentation inducer project, primary screen (AID 1152); conditions: higher = more signal, called active from +8 up or from −8 down;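 also: E. coli MC1000 strain DRC41 lacking acrAB efflux pump and sulA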
[12] = probe aLefty1 binding on compound microarray – biochemical, small-molecule microarray, 635/667 nm fluorescence, primary screen (AID 1153); conditions: higher = more signal;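 also: score merges spot fluorescence with signal-to-noise ratio from the scanned slide images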
[13] = plasmodial surface anion channel blockers, osmotic lysis – cell-based, P. falciparum Indochina, OD700, 1 h, primary screen (AID 1154); conditions: P. falciparum Indochina infected RBC osmotic lysis, higher = more signal, called active from +8 up or from −8 down
[14] = plasmodial surface anion channel blockers, osmotic lysis – cell-based, P. falciparum Indochina, OD700, 2 h, primary screen (AID 1155);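 also: lysis reports solute entry through the parasite surface anion channel PSAC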; conditions: P. falciparum Indochina infected erythrocytes, higher = more signal, called active from +8 up or from −8 down
[15] = changes in parasitized red cell lysis, either direction – P. falciparum Indochina, OD700, 3 h, PSAC antagonist project, primary screen (AID 1156); conditions: P. falciparum-infected erythrocytes, osmotic lysis, higher = more signal, called active from +8 up or from −8 down
[16] = plasmodial surface anion channel blockers, osmotic lysis – cell-based, P. falciparum Indochina, OD700, 18 h, primary screen (AID 1157); conditions: P. falciparum Indochina infected erythrocytes, osmotic lysis OD700, 18 h; higher = more signal, called active from +8 up or from −8 down
[17] = S6 kinase pathway phospho-S6 level changes – cell-based, A549, cytoblot, luminescence, serum-stimulated, primary screen (AID 1158); conditions: 5 h, higher = more signal;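 also: serum-stimulated A549 lung adenocarcinoma cells; signal is phosphorylated S6 detected by cytoblot immunostaining with HRP secondary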
[18] = biological target: NADPH oxidase 2 (Homo sapiens) (UniProt P04839); assay: compounds shifting NOX2 Amplex Red fluorescence – cell-based, HEK293-NOX2, PMA-stimulated, NOX inhibitor project, primary screen (AID 1159); conditions: 45 min, higher = more signal, called active from +8 up or from −8 down; also: test concentration not given here
Chain of NADPH oxidase 2 (Homo sapiens) (P04839 whole entry, looked up): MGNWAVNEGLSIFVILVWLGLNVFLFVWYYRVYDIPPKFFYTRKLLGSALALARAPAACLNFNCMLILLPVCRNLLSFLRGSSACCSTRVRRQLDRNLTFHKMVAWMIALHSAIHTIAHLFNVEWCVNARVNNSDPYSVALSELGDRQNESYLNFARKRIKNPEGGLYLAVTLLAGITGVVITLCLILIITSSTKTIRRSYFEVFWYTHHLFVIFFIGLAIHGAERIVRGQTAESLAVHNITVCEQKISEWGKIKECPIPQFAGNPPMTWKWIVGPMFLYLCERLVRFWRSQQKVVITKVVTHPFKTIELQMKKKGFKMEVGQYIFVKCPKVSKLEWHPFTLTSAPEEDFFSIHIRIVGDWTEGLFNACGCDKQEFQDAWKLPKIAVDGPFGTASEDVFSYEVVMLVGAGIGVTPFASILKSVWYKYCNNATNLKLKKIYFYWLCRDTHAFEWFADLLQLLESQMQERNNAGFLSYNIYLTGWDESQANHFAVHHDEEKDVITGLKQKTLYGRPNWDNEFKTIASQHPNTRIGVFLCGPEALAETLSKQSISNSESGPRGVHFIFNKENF

[19] = biological target: NADPH oxidase 4 (Homo sapiens) (UniProt Q9NPH5); assay: compounds shifting NOX4 Amplex Red fluorescence – cell-based, HEK293-NOX4, tetracycline-induced, NOX inhibitor project, primary screen (AID 1160); conditions: HEK293-NOX4, Amplex Red H2O2 fluorescence, 45 min; higher = more signal, called active from +8 up or from −8 down
Chain of NADPH oxidase 4 (Homo sapiens) (Q9NPH5 whole entry, looked up): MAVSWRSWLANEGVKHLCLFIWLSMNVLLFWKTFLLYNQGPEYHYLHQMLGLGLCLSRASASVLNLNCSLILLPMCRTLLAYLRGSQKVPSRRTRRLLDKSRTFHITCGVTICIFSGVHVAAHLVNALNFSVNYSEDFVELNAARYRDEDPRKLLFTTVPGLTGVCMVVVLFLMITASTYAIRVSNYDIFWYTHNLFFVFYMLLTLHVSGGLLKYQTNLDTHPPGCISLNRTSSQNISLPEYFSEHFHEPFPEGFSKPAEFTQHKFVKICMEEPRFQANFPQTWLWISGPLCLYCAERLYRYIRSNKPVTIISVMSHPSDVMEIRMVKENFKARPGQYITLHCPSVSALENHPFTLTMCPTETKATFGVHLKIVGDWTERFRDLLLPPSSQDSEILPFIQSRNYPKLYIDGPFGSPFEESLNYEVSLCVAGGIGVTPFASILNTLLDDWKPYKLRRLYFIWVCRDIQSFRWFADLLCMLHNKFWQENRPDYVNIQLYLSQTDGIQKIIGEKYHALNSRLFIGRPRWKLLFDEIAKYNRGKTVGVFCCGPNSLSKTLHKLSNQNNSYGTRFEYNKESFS

[20] = biological target: NADPH oxidase 5 (Homo sapiens) (UniProt Q96PH1); assay: compounds shifting NOX5 Amplex Red fluorescence – cell-based, HEK293-NOX5, NOX inhibitor project, primary screen (AID 1161); conditions: HEK293-NOX5, ionomycin, 45 min, higher = more signal
Chain of NADPH oxidase 5 (Homo sapiens) (Q96PH1 whole entry, looked up): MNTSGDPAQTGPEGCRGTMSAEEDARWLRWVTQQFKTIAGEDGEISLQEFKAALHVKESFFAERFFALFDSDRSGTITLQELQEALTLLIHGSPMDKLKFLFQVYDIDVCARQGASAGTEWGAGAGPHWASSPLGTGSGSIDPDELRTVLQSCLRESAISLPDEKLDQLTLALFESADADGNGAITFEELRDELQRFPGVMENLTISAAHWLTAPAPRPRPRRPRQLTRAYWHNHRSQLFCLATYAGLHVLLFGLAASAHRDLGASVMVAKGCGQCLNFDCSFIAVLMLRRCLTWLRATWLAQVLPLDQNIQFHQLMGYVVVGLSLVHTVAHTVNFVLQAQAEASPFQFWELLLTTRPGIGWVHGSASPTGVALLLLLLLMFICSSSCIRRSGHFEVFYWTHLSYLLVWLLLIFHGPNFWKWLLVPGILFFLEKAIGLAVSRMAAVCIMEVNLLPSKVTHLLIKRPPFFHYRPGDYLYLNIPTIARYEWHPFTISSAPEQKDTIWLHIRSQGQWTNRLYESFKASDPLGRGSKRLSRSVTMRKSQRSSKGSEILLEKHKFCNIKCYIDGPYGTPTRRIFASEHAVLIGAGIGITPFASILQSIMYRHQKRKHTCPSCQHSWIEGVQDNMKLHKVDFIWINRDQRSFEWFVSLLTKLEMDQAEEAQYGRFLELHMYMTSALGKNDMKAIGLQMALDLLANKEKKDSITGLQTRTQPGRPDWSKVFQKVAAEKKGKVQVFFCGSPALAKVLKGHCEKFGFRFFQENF

For O=C(NCC(O)CO)C1N=C(c2ccc(OCCCO)cc2)N(c2ccccc2)O1 (stereo not given), the composite z-score [1] was 0.41, the z-score [2] was -1.12 (inactive) and the z-score [3] was 2.56 (inactive). The z-score [4] was 0.456 (inactive), the z-score [5] was -0.442 (inactive) and the composite z-score [6] was -0.214. It also gave a composite z-score [7] of -0.0468, a composite z-score (Torsin-1A (Homo sapiens) [8]) of 0.975 and a composite z-score (Torsin-1A (Homo sapiens) [9]) of 0.682. For the same compound, the composite z-score [10] was 1.27, the z-score [11] was -0.0446 (inactive) and the composite z-score [12] was -0.316. For the same compound, the z-score [13] was 13.5 (active), the z-score [14] was 1.49 (inactive) and the z-score [15] was 0.257 (inactive). For the same compound, the z-score [16] was 0.594 (inactive), the z-score [17] was 0.0265 and the z-score [18] was -1.68 (inactive). The z-score [19] was -1.05 (inactive) and the z-score [20] was -0.583.

With COCCOC(=O)N1C(=O)[C@@]2(c3cc(C#CC4(O)CCCCCC4)ccc31)[C@H](c1ccc(O)cc1)N1[C@H](c3ccccc3)[C@H](c3ccccc3)OC(=O)[C@H]1[C@@H]2C(=O)N1CCCCCCC1 the composite z-score [1] was 0.357, the z-score [2] was -0.844 (inactive) and the z-score [3] was 0.887 (inactive). For the same compound, the z-score [4] was 0.484 (inactive), the z-score [5] was -0.125 (inactive) and the composite z-score [6] was -0.215. For the same compound, the composite z-score [7] was -0.0631, the composite z-score (Torsin-1A (Homo sapiens) [8]) was 0.123 and the composite z-score (Torsin-1A (Homo sapiens) [9]) was 0.275. The composite z-score [10] was 1.09, the z-score [11] was 0.341 (inactive) and the composite z-score [12] was 1.08. For the same compound, the z-score [13] was 1.13 (inactive), the z-score [14] was 0.928 (inactive) and the z-score [15] was 0.0786 (inactive). The z-score [16] was 0.166 (inactive), the z-score [17] was -0.363 and the z-score [18] was 1.61 (inactive). For the same compound, the z-score [19] was 0.0838 (inactive) and the z-score [20] was 1.41.

For COc1ccc(C(O)C2C=CC3C(=O)N(C)C(=O)C3N2N(c2ccccc2)c2ccccc2)cc1 (stereo not given), the composite z-score [1] was 0.0865, the z-score [2] was 0.522 (inactive) and the z-score [3] was 0.219 (inactive). The z-score [4] was 0.629 (inactive), the z-score [5] was 0.517 (inactive) and the composite z-score [6] was 1.35. For the same compound, the composite z-score [7] was 0.105, the composite z-score (Torsin-1A (Homo sapiens) [8]) was 0.153 and the composite z-score (Torsin-1A (Homo sapiens) [9]) was 0.368. The composite z-score [10] was -0.176, the z-score [11] was -1.3 (inactive) and the composite z-score [12] was 0.363. For the same compound, the z-score [13] was 2.07 (inactive), the z-score [14] was 1.14 (inactive) and the z-score [15] was 0.509 (inactive). For the same compound, the z-score [16] was 0.974 (inactive), the z-score [17] was -0.478 and the z-score [18] was -0.685 (inactive). The z-score [19] was -2.05 (inactive) and the z-score [20] was -0.77.
